Results as given in PubChem BioAssay (Tox21).
Records with an inconclusive call do not appear. The source made the active and inactive calls. Unless noted, calls come from the whole dose curve; as a rule, active = well fitted curve in the direction sought with a large enough effect in the repeat runs; inconclusive = weak or mixed curves; inactive = no such curve, though single readings can be large; an effect the other way counts as inactive or inconclusive.

What was measured:
[1] = target: Aryl hydrocarbon receptor (Homo sapiens) (UniProt P35869); assay: qHTS assay to identify small molecule that activate the aryl hydrocarbon receptor (AhR) signaling pathway (AID 743085);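 note: HG2L7.5c1 human HepG2 liver cells with stably integrated DRE-driven firefly reporter; series mostly up to about 70 µM; nearly all actives have a fitted effect of over 15% in size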
Method in brief: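 Stably transfected human liver carcinoma cells (HG2L7.5c1; 20 DRE-firefly luciferase) were incubated 5 h, dosed, and kept 24 h at 37C. Agonism was scored from increased luciferase luminescence.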

[2] = qHTS assay to identify small molecule that activate the aryl hydrocarbon receptor (AhR) signaling pathway - cell viability counter screen (AID 743086);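 note: HepG2 liver cells carrying the AhR DRE luciferase reporter; series mostly up to about 70 µM; nearly all actives have a fitted effect of over 45% in size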
Method in brief: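 HepG2-AhR-luc (HG2L7.5c1) cells, 4000/well, treated 24 h at 37 C with compound; viability measured as CellTiter-Fluor fluorescence after 30 min in the same wells as the luciferase read.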

[3] = target: Peroxisome proliferator-activated receptor gamma (Homo sapiens) (UniProt P37231); assay: qHTS assay to identify small molecule agonists of the peroxisome proliferator-activated receptor gamma (PPARg) signaling pathway (AID 743094; active = well fitted activation curve with a large enough effect in the signal ratio in the repeat runs, not every such curve was filed as active; the % refers to the signal ratio)
Method in brief: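 Cells from the PPARg UAS-bla HEK293H line are plated and incubated 5 h at 37C. Compounds in DMSO are pinned in and left 17 h at 37C. LiveBLAzer B/G substrate is then added for 1 h at room temperature before fluorescence is measured.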

[4] = target: Peroxisome proliferator-activated receptor gamma (Homo sapiens) (UniProt P37231); assay: qHTS assay to identify small molecule antagonists of the peroxisome proliferator-activated receptor gamma (PPARg) signaling pathway (AID 743191; calls by dose curve; note: series mostly up to about 63 µM; nearly all actives have a fitted effect of over 30% in size)
Method in brief: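 GeneBLAzer PPARg UAS-bla HEK293H cells, 5 h post-plating, exposed to compounds 17 h at 37C. LiveBLAzer B/G FRET substrate added for 1 h at room temperature; beta-lactamase reporter read by fluorescence intensity.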

[5] = qHTS assay to identify small molecule antagonists of the peroxisome proliferator-activated receptor gamma (PPARg) signaling pathway - cell viability counter screen (AID 743194); conditions: Potency: co-treated with 50 nM rosiglitazone; note: nearly all actives have a fitted effect of over 55% in size
Method in brief: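 Cytotoxicity counter screen in PPARg-bla HEK293H cells, same wells as reporter assay. Compounds plus 50 nM rosiglitazone (final) for 17 h at 37 C, then viability read by CellTiter-Glo luminescence.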

[6] = qHTS assay for small molecule agonists of the antioxidant response element (ARE) signaling pathway - cell viability counter screen (AID 743203; calls by dose curve; note: nearly all actives have a fitted effect of over 55% in size)
Method in brief: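 Cytotoxicity was tested in parallel with the ARE reporter screen. ARE-bla HepG2 cells were exposed to compounds for 16 hrs, and viability was taken from CellTiter-Glo luminescence.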

[7] = qHTS assay for small molecule activators of the heat shock response signaling pathway - cell viability counter screen (AID 743209); note: nearly all actives have a fitted effect of over 50% in size
Method in brief: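 Cytotoxicity counter screen run in parallel with the HSE beta-lactamase reporter, using the same wells. HeLa HSE-bla cells received compound for 5 h at 37 C; ATP-based CellTiter-Glo luminescence was measured after 30 min at room temperature.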

[8] = qHTS assay for small molecule activators of the heat shock response signaling pathway (AID 743210; active = well fitted activation curve with a large enough effect in the signal ratio in the repeat runs, with a control signal flat, not every such curve was filed as active; the % refers to the signal ratio;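 note: HeLa cells with beta-lactamase reporter driven by heat shock elements; series mostly up to about 63 µM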)
Method in brief: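 Beta-lactamase reporter read-out: FRET substrate fluorescence after 2.5 h at RT, following 5 h compound treatment at 37 C of HeLa cells carrying HSE-driven bla reporter; quantitative HTS format.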

[9] = qHTS assay to identify small molecule agonists of the peroxisome proliferator-activated receptor delta (PPARd) signaling pathway - cell viability counter screen (AID 743211); note: nearly all actives have a fitted effect of over 55% in size
Method in brief: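 In the same wells used for beta-lactamase reporter measurement, cytotoxicity is scored by CellTiter-Glo. HEK293H PPARd-bla cells receive compound for 17 h at 37C following a 5 h settling period.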

[10] = target: Peroxisome proliferator-activated receptor delta (Homo sapiens) (UniProt Q03181); assay: qHTS assay to identify small molecule agonists of the peroxisome proliferator-activated receptor delta (PPARd) signaling pathway (AID 743212; calls by dose curve)
Method in brief: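 Read-out: beta-lactamase FRET fluorescence after 2 h room-temperature incubation with LiveBLAzer B/G substrate. Cells were HEK293H carrying a UAS-bla reporter for PPARd, treated at 37 C with DMSO-dissolved compounds.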

[11] = qHTS assay to identify small molecule antagonists of the peroxisome proliferator-activated receptor delta (PPARd) signaling pathway - cell viability counter screen (AID 743213); note: nearly all actives have a fitted effect of over 50% in size
Method in brief: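 In this counter screen, HEK293H cells carrying a UAS-beta-lactamase reporter are co-treated with test compounds and 300 nM L165041 (final) for 17 h at 37 C; cell viability is quantified by CellTiter-Glo luminescence.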

[12] = target: Peroxisome proliferator-activated receptor delta (Homo sapiens) (UniProt Q03181); assay: qHTS assay to identify small molecule antagonists of the peroxisome proliferator-activated receptor delta (PPARd) signaling pathway (AID 743215; active = well fitted inhibition curve with a large enough effect in the signal ratio in the repeat runs, not every such curve was filed as active; the % refers to the signal ratio;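 note: cells stimulated with agonist L165041 at 300 nM final during compound exposure; series mostly up to about 62 µM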)
Method in brief: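 Cells: HEK293H with a UAS-driven beta-lactamase reporter responsive to PPARd. Compounds were co-added with L165041 (300 nM, final) and incubated 17 h at 37 C before a 2 h room-temperature FRET substrate step and fluorescence reading.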

[13] = target: Bile acid receptor (Homo sapiens) (UniProt Q96RI1); assay: qHTS assay to identify small molecule antagonists of the farnesoid-X-receptor (FXR) signaling pathway (AID 743217; active = well fitted inhibition curve with a large enough effect in the signal ratio in the repeat runs, not every such curve was filed as active; the % refers to the signal ratio)
Method in brief: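 Cells carrying a UAS-driven beta-lactamase reporter (GeneBLAzer FXR-UAS-bla HEK 293T) were plated and rested 5 h at 37 °C. Compounds in DMSO were added alongside chenodeoxycholic acid agonist at 50 uM final and left 16 h at 37 °C before FRET substrate readout.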

[14] = target: Bile acid receptor (Homo sapiens) (UniProt Q96RI1); assay: qHTS assay to identify small molecule agonists of the farnesoid-X-receptor (FXR) signaling pathway (AID 743220; active = well fitted activation curve with a large enough effect in the signal ratio in the repeat runs, not every such curve was filed as active; the % refers to the signal ratio)
Method in brief: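 FXR-UAS-bla HEK 293T cells carrying a UAS-driven beta-lactamase reporter were plated for 5 h at 37C/5% CO2, then exposed to DMSO-dissolved Tox21 10K compounds for 16 h at 37C. A LiveBLAzer B/G FRET substrate was loaded for 2 h at room temperature before fluorescence reading.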

[15] = qHTS assay to identify small molecule antagonists of the farnesoid-X-receptor (FXR) signaling pathway - cell viability counter screen (AID 743221; active = well fitted cell-killing curve with a large enough effect in the repeat runs, not every such curve was filed as active; note: nearly all actives have a fitted effect of over 50% in size)
Method in brief: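 Here viability was scored by luminescence after CellTiter-Glo addition to wells already read for beta-lactamase. Prior treatment: compound plus CDCA (50 uM final), 16 h, 37 C, HEK 293T FXR-bla cells.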

[16] = target: Vitamin D3 receptor (Homo sapiens) (UniProt P11473); assay: qHTS assay to identify small molecule agonists of the vitamin D receptor (VDR) signaling pathway (AID 743222; calls by dose curve)
Method in brief: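 Cells carrying a VDR-driven beta-lactamase reporter are seeded at 2,000 per well and rested 4 h. Compounds in DMSO are added for 16 h at 37C, and FRET substrate fluorescence is measured after 2 h at room temperature.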

[17] = qHTS assay to identify small molecule agonists of the vitamin D receptor (VDR) signaling pathway - cell viability counter screen (AID 743224); note: series mostly up to about 63 µM; nearly all actives have a fitted effect of over 50% in size
Method in brief: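 Cells: VDR-bla, 2,000/well, settled 4 h. Treatment: compounds in DMSO, 16 h, 37C/5% CO2. Readout: CellTiter-Glo luminescence after 30 min RT.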

[18] = qHTS assay for small molecule agonists of the antioxidant response element (ARE) signaling pathway (AID 743202; active = well fitted activation curve with a large enough effect in the signal ratio in the repeat runs, not every such curve was filed as active; the % refers to the signal ratio)
Method in brief: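 HepG2 ARE-bla reporter line, 2,000 cells/well; 5 h preincubation 37 C/5% CO2; compound (DMSO) 16 h 37 C; B/G FRET substrate 2 h RT; fluorescence intensity.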

[19] = qHTS assay to identify small molecule agonists of the farnesoid-X-receptor (FXR) signaling pathway - cell viability counter screen (AID 743218); note: nearly all actives have a fitted effect of over 45% in size
Method in brief: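 Cells were seeded, left 5 h at 37 C and 5% CO2, then dosed with compound in DMSO for 16 h. After the beta-lactamase FRET read, CellTiter-Glo was added and luminescence measured 30 min later.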

[20] = target: Vitamin D3 receptor (Homo sapiens) (UniProt P11473); assay: qHTS assay to identify small molecule antagonists of the vitamin D receptor (VDR) signaling pathway (AID 743223; active = well fitted inhibition curve with a large enough effect in the signal ratio in the repeat runs, not every such curve was filed as active; the % refers to the signal ratio)
Method in brief: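 Inhibition of agonist-driven VDR signalling is scored in VDR-bla cells: 3 nM final 1alpha,25-dihydroxyvitamin D3 plus compound, 16 h at 37C, then beta-lactamase detection by FRET substrate fluorescence after 2 h.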

Measured: Potency

Peroxisome proliferator-activated receptor gamma (Homo sapiens), sequence (P37231 whole entry, looked up): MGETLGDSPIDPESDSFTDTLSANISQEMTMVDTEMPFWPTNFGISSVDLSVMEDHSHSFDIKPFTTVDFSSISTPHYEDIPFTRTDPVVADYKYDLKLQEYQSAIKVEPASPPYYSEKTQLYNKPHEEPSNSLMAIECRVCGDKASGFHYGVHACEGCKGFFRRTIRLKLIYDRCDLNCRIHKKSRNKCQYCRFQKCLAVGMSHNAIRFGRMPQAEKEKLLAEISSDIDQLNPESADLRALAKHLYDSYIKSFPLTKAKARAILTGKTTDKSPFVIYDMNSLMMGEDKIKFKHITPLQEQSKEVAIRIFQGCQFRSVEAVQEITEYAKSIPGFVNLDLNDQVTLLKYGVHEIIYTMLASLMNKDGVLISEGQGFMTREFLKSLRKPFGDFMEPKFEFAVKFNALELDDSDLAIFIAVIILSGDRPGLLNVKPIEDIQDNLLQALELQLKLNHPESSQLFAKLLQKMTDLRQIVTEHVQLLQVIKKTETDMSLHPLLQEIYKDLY
Aryl hydrocarbon receptor (Homo sapiens), sequence (P35869 whole entry, looked up): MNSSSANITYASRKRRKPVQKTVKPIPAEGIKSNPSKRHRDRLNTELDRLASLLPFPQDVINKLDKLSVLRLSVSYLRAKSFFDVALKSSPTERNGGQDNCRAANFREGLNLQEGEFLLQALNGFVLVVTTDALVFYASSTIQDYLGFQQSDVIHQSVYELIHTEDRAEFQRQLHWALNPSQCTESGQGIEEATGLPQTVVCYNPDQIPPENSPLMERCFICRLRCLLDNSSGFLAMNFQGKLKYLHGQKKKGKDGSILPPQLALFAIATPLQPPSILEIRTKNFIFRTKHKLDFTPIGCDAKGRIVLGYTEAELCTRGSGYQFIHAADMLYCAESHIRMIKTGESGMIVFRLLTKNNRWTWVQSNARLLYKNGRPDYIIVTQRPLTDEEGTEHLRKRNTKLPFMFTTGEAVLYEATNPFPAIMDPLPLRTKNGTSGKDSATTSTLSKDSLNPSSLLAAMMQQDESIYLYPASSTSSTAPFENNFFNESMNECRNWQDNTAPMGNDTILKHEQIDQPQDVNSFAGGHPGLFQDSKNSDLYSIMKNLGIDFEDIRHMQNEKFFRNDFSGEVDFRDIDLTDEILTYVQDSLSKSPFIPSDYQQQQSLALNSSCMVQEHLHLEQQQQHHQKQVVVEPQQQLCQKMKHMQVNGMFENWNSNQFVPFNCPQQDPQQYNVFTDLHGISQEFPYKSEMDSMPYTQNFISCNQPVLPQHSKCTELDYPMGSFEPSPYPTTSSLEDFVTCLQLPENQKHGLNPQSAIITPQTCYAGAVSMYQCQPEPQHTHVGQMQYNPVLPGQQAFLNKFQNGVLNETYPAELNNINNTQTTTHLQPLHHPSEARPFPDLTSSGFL
Peroxisome proliferator-activated receptor delta (Homo sapiens), sequence (Q03181 whole entry, looked up): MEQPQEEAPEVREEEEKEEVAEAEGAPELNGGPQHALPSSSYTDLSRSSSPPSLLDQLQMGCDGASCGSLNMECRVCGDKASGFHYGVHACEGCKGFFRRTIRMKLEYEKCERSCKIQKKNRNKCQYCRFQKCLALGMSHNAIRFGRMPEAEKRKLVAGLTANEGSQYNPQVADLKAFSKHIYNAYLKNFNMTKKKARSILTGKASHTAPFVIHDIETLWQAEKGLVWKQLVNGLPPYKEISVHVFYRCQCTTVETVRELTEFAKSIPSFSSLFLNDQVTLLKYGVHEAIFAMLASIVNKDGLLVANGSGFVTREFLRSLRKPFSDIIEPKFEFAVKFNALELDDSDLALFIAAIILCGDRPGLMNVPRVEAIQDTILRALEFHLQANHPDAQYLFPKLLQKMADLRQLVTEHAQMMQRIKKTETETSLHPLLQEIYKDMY
Vitamin D3 receptor (Homo sapiens), sequence (P11473 whole entry, looked up): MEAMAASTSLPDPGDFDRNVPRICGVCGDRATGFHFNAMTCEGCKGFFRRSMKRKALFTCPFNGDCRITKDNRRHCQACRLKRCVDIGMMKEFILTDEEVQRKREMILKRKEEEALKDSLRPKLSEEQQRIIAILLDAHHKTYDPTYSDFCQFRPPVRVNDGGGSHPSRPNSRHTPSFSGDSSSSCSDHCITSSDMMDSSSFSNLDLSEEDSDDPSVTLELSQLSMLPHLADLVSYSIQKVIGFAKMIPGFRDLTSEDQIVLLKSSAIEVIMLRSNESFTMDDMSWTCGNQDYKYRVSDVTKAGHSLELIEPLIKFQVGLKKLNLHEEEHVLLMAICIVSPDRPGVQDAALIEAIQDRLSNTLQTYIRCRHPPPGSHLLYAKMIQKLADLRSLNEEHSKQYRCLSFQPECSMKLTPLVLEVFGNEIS
Bile acid receptor (Homo sapiens), sequence (Q96RI1 whole entry, looked up): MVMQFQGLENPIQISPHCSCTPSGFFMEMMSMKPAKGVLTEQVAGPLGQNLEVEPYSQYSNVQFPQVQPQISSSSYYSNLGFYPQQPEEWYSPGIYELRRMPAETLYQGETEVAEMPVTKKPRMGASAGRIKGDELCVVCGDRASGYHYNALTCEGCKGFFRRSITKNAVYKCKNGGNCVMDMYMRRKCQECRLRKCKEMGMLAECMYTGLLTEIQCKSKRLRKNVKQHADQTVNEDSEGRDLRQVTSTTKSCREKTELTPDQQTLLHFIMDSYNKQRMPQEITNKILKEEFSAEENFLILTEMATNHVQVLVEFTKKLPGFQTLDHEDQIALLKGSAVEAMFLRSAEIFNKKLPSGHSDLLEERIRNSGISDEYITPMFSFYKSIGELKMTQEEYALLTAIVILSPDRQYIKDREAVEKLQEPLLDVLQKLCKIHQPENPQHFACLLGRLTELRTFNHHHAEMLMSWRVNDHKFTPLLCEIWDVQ

CC(O)CCl (centres undefined)
not listed: [18] | [19] | [20]
inactive: all other assays above

NNC(N)=O
not listed: [4] | [17] | [20]
inactive: all other assays above

O=C(Cl)c1ccccc1
not listed: [5] | [18] | [19]
inactive: all other assays above

O=c1[nH]oc2c1CCNC2
not listed: [4] | [12] | [13] | [14] | [16] | [17] | [20]
inactive: all other assays above

CCC(=O)OC1(c2ccccc2)CCN(C)CC1
not listed: [4] | [12]
inactive: all other assays above

COP(=O)(O)OC
not listed: [4] | [12] | [16] | [20]
inactive: all other assays above

CCCCCCC1CCOC1=O (centres undefined)
not listed: [4] | [7] | [10] | [12] | [13] | [14] | [20]
inactive: all other assays above

ClCCCCCCCl
not listed: [4] | [10] | [12] | [13] | [14]
inactive: all other assays above

ClCC1CO1 (centres undefined)
not listed: [4] | [7] | [13] | [14]
inactive: all other assays above

C/C=C/CC#N
not listed: [4] | [12] | [13] | [16] | [20]
inactive: all other assays above

CCC1(c2ccccc2)CCC(=O)NC1=O (centres undefined)
not listed: [4] | [7] | [13] | [14] | [17]
inactive: all other assays above

Nc1c(Cl)c(F)nc(OCC(=O)O)c1Cl
not listed: [4] | [7] | [10] | [12] | [13] | [14] | [19]
inactive: all other assays above

CCC1(c2cccc(O)c2)CCCCN(C)C1 (centres undefined)
not listed: [4] | [7] | [12] | [13] | [14] | [17]
inactive: all other assays above
